High-throughput results (PubChem)
In the library only some 2.4% were active in any assay of this set; here they are far more common.
Cruzain Triton: blocks cruzain activity in presence of Triton detergent. P25779. purified cruzain, Z-FR-AMC fluorescence, 0.01% Triton. Potency, µM, usual class: inhibitors. hit rate 0.43% among 200,000; note: nearly all actives have a fitted effect of over 40% in size
Target sequence (P25779 123-467 limits assumed): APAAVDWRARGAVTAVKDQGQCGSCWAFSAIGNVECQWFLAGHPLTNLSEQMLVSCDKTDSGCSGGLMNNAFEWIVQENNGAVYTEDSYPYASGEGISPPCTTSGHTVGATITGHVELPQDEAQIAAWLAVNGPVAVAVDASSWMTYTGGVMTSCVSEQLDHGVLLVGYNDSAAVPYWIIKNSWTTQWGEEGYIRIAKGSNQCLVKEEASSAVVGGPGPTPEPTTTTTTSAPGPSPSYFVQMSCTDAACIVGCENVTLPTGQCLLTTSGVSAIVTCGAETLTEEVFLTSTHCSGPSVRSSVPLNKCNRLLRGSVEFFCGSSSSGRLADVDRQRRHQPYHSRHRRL
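Sodium acetate buffer (100 mM, pH 5.5) containing 5 mM DTT and 0.01% Triton X-100 hosted 1.5 nM cruzain and test compound for 15 min at room temperature. Cleavage of 2 uM Z-FR-AMC was then tracked by fluorescence.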
Cruzain noTriton: cruzain (T. cruzi) inhibition without detergent | hit rate 2.3% among 200,000 | Potency, µM, most hits filed as inhibitors | purified cruzain, Z-FR-AMC fluorescence, no detergent | P25779; note: nearly all actives have a fitted effect of over 40% in size
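Detergent-free condition (0.00005% Triton X-100) in acetate buffer pH 5.5 with DTT. 1.5 nM enzyme and compound were pre-mixed 15 min, then 2 uM Z-FR-AMC substrate added; reaction progress from fluorescence change between first and third reads (60 s).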
Numbers stand for hits; . = inactive; ? = inconclusive. Calls come from the whole dose curve; as a rule, active = well fitted curve in the direction sought with a large enough effect; inconclusive = small, poorly fitted or top-dose-only effect, or another doubt; inactive = no such curve, though single readings can be large; an effect the other way counts as inactive or inconclusive.

SMILES | Cruzain Triton | Cruzain noTriton
CCCn1nc([N+](=O)[O-])c(C(C#N)c2nc3ccccc3o2)c(Cl)c1=O (stereo unspecified) | . | .
O=C(N/N=C/c1ccccc1[N+](=O)[O-])c1ccc(COc2ccccc2-c2ccccc2)cc1 | . | 13µM
CC1=C(\C=C/C(C)=C/C=C\C(C)=C\C(=O)O)C(C)(C)CCC1 | . | ?
Fc1ccc(Nc2ncnc3ccc(-c4ccoc4)cc23)cc1 | . | .
CC(C)(C)c1ccc(-c2cc(C(=O)NNC(=O)Nc3ccccc3)c3ccccc3n2)cc1 | . | ?
O=C(Oc1ccc2c(-c3ccccc3)cc(=O)oc2c1)c1cccs1 | . | 6.3µM
O=C1COc2cc(S(=O)(=O)CCC(=O)N3CCN(c4cccc(Cl)c4)CC3)c(Cl)cc2N1 | . | .
Cc1cccc(NC2=CC(c3cccc(Br)c3)N(c3cccc(C)c3)C2=O)c1 (stereo unspecified) | . | ?
CCc1ccc(-n2nnc(-c3nc(-c4ccc(C)cc4)no3)c2N)cc1 | . | .
COc1ccc(S(=O)(=O)NCC(c2ccco2)N2CCN(c3ccccc3F)CC2)cc1C (stereo unspecified) | . | .
Cc1ccccc1OCc1ccc(-c2nc(C#N)c(NCCCN(C)C)o2)o1 | . | .
NCC[C@H](N)C(=O)O | . | .
c1ccc(CC2CCN(c3nc4ccccc4n4nnnc34)CC2)cc1 | . | 25.1µM
Cc1cc2oc(=O)cc(-c3ccccc3)c2c(C)c1-c1ccc(C(F)(F)F)cc1 | . | ?
CCOc1ccc(CN2C(=O)c3ccccc3Sc3ccc(C(=O)NCCc4ccccc4)cc32)cc1 | . | ?
N#Cc1c(/N=C/c2cc3ccccc3s2)sc2c1CCC2 | . | 13µM
O=C(Nc1nnc(CCc2ccccc2)s1)c1cccs1 | . | ?
COc1ccc(CCNC(=O)c2cc(-c3ccc(C)c(C)c3)nc3ccccc23)cc1OC | . | .
COC(=O)c1ccc(OCCOc2ccccc2)cc1 | . | .
Cc1c2cnn(CC(=O)NCc3ccc(F)cc3)c(=O)c2c(C)n1Cc1cccc(Cl)c1 | . | ?
Cc1cn2c(=O)cc(COC(=O)c3cccc(NC(=O)C(C)Oc4ccccc4)c3)nc2s1 (stereo unspecified) | . | .
Cc1ccc(Nc2nnc(-c3ccc(C)c(S(=O)(=O)N4CCN(C)CC4)c3)c3ccccc23)c(C)c1 | . | .
Cc1cccc(NC(=O)c2c(NC(=O)C(F)(F)F)sc3c2CCCCC3)c1 | . | .
CCc1cccc(NC(=O)C(NS(=O)(=O)c2ccc3nc(C)sc3c2)C(C)C)c1 (stereo unspecified) | . | .
O=[N+]([O-])c1cc(C(F)(F)F)ccc1N1CCN(S(=O)(=O)c2ccc3ccccc3c2)CC1 | . | 25µM
SMILES | Cruzain Triton | Cruzain noTriton
CC1(C)Cc2c(C#N)c(SCC(=O)c3ccccc3)nc(N3CCOCC3)c2CO1 | . | ?
O=C(Cn1c(O)c(/C=C2\C=Nc3ccccc32)sc1=O)Nc1ccc2c(c1)OCO2 | . | 5µM
O=C(Cn1c2ccccc2c(=O)c2ccccc21)N/N=C/c1cc([N+](=O)[O-])ccc1N1CCCCCC1 | . | 6.3µM
Cc1nn(CC(=O)Nc2ccc(C(C)C)cc2)c(=O)c2c(C)n(-c3ccc(Cl)cc3)nc12 | . | .
COc1ccc(NC(=O)C2C3CCC4C(CCC32)C4(Cl)Cl)cc1 (stereo unspecified) | . | 25µM
COc1ccccc1NC(=O)CSc1nc(O)c(C/C=C/c2ccccc2)c(=O)[nH]1 | . | .
Cc1ccc(Cn2c(SCC(=O)NCc3ccccc3Cl)nc3ccsc3c2=O)cc1 | . | .
Cc1nn(C)c2c1c(C(F)(F)F)cc(=O)n2CC(=O)NCc1ccccc1Cl | . | .
CCN(CC)c1ccc(/C=N/NC(=O)c2ccc(O)cc2)cc1 | . | .
Cc1cc(NC(=O)CSc2nc3ccccc3c(=O)n2C2CCCC2)no1 | . | .
N#Cc1cc(-c2ccccc2)nnc1Sc1ccccc1 | . | 25.1µM
CCOc1nc2cccc(C(=O)OC(C)OC(=O)OC3CCCCC3)c2n1Cc1ccc(-c2ccccc2-c2nn[nH]n2)cc1 (stereo unspecified) | 14.1µM | ?
COc1ccc(-c2nn(-c3ccccc3)cc2C(=O)OCC(=O)c2ccc(C)c([N+](=O)[O-])c2)cc1 | . | 25µM
CCc1ccc2nc3sc(C(=O)N4CCc5ccccc54)c(N)c3cc2c1 | . | 25µM
CN(C)c1ccc(C2(c3ccc(N(C)C)cc3)OC(=O)c3cc(N(C)C)ccc32)cc1 | . | 25.1µM
COC(=O)c1ccc(NC(=O)CC2Nc3cc(C)c(C)cc3NC2=O)cc1 (stereo unspecified) | . | .
Cc1ccc(CNC(=O)c2sc3ccc(S(=O)(=O)N4CCCCC4)cc3c2N)cc1 | . | ?
COc1ccc(Nc2ccc3cc(S(=O)(=O)N4CCCC4)ccc3n2)cc1Cl | . | 25µM
Cc1cccc(C)c1NC(=O)c1nc(S(C)(=O)=O)ncc1N(Cc1ccc(F)cc1)Cc1ccco1 | . | .
CCCOc1ccccc1NC(=O)CC1Nc2ccccc2NC1=O (stereo unspecified) | . | 13µM
CC(=O)Nc1ccc(-c2c(C)cc3oc(=O)cc(-c4ccccc4)c3c2C)cc1 | . | .
CSc1nc2n(n1)C(c1cccc(F)c1)C(C(=O)Nc1ccc(C)cc1C)=C(C)N2 (stereo unspecified) | . | 10µM
Cc1ccc(-n2c(C)cc(/C=N/NC(=O)CC3(C)OCCO3)c2C)cc1 | . | .
COc1ccccc1C(=O)NC(=S)/C=C1/N(C)c2ccccc2C1(C)C | 14µM | 25µM
CN1/C(=C\C(=S)NC(=O)c2ccccc2Cl)C(C)(C)c2ccccc21 | 25µM | 32µM
SMILES | Cruzain Triton | Cruzain noTriton
CN(C)CS/C(N)=N/[C@H](O)C(Cl)(Cl)Cl | . | .
COc1ccc(-c2nnc(SCC(=O)N(C)Cc3ccccc3)o2)cc1OC | . | ?
Cc1cccc(-c2nc3c4ccccc4nc(N4CCN(c5ccccc5F)CC4)n3n2)c1 | . | .
CCc1ccccc1N(CC)C(=O)C(=O)Nc1ccc2nc3n(c(=O)c2c1)CCCCC3 | . | ?
CCCCn1c(CCNC(=O)c2ccc(F)cc2)nc2ccccc21 | 7.1µM | .
C(=C\c1nc2ccccc2[nH]1)/c1ccccc1 | . | 20µM
CCOC(=O)c1c(C)[nH]c(CCC(=O)Nc2ccccc2C(=O)OC)c1C | . | .
COc1cccc(-c2nn(-c3ccccc3)cc2/C=C\C(=O)c2cccs2)c1 | . | 12.6µM
CC1CCc2cc(F)ccc2N1C(=O)CSc1nnc2c3cc(F)ccc3n(C)c2n1 (stereo unspecified) | . | .
CCOC(=O)c1c(NC(=O)Cn2cnc3scc(-c4ccc(C)cc4)c3c2=O)sc(C)c1C | . | 4µM
C[N+](C)(C)c1nc(N)nc2c1ncn2[C@H]1O[C@@H](CO)[C@@H](O)[C@H]1O | . | .
C=C(C(C)=O)C(O)/C=C/c1ccco1 (stereo unspecified) | . | .
COC(=O)c1c(NC(=O)CSc2nnnn2-c2ccccc2)sc2c1CCC(C)C2 (stereo unspecified) | . | 20µM
CCn1c(CCCNC(=O)c2cccs2)nc2ccccc21 | . | .
COc1cccc(C(=O)c2sc(Nc3ccc(C)cc3C)c(S(=O)(=O)c3ccccc3)c2N)c1 | . | 7.94µM
Cc1cc(C(=O)Nc2nnc(C3CCCCC3)s2)cs1 | . | ?
COc1ccc(NC(=O)Cn2c(=O)n(-c3cccc(C)c3)c(=O)c3c2c2cc(C)ccc2n3C)cc1Cl | . | .
CCOC(=O)Cn1c(=O)oc2cc(S(=O)(=O)N3CCN(c4ccc(F)cc4)CC3)ccc21 | . | .
COc1cc(NC(=O)c2cc(-c3cccc(Cl)c3)on2)c(OC)cc1Cl | . | .
CCn1c(O)c(/C=C2\C=Nc3ccccc32)sc1=Nc1ccc(C)cc1 | . | 16µM
O=C(CSc1ccccn1)c1ccc2c(c1)OCO2 | . | .
O=C(NC(=Nc1nc2ccccc2o1)NC(=O)c1ccccc1)c1ccccc1 | . | 13µM
CCNc1ncc2ncc(=O)n(C[C@H]3CCCO3)c2n1 | . | .
N#CCCCS(=O)(=O)c1nnnn1-c1ccc(F)cc1Br | . | .
